The list is not random: actives were taken first. Their share in the collection is about 2.4%.
GCN5L2 inh = blocks human GCN5L2 histone acetyltransferase; GCN5L2 HAT assay, ThioGlo1 CoA-SH fluorescence; AID 504327; Q92830; 0.21% of 390,000 active; Potency, µM (series often up to 58.9 µM), usual class: inhibitors
Target sequence (Q92830 whole entry, looked up): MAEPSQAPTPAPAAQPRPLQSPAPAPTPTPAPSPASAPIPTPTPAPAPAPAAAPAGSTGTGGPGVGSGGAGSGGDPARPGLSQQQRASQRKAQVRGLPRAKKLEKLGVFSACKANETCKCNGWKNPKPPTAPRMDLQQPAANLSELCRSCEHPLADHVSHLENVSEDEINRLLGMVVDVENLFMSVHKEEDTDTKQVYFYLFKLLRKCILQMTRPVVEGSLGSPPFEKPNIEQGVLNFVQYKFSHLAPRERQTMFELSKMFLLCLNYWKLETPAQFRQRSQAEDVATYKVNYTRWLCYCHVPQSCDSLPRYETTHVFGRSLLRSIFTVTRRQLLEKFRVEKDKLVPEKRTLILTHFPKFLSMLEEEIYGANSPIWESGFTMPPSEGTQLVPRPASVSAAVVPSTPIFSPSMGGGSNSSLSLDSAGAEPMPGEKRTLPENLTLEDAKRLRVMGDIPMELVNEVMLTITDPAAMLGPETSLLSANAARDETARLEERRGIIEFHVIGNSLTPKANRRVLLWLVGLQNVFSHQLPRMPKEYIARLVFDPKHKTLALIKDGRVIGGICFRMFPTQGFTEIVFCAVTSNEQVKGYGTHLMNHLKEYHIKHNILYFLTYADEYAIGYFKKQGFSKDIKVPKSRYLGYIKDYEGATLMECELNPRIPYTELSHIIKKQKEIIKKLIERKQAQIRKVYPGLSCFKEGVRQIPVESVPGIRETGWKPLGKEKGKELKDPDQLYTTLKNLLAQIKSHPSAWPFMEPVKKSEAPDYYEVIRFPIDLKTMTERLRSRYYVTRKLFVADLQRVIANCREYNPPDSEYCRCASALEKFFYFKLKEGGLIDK
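Fluorescence readout, Ex340nm/Em540nm: ThioGlo1 (50uM final) reacts with free CoA thiol released as 20nM GCN5L2 acetylates H3(1-25) peptide (75uM) using acetyl-CoA (70uM). Compound and enzyme sat 15 min beforehand; 20 min room-temperature reaction.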
Pol beta inh = blocks human DNA polymerase beta activity | Pol beta primer extension/strand displacement, fluorescence kinetic | Potency, µM (series often up to 114 µM), most hits filed as inhibitors | P06746 | 1.3% of 340,000 active | AID 485314
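Kinetic readout of DNA synthesis with strand displacement by Pol beta. Compound and 10 nM enzyme sit 15 min at room temperature; 50 nM substrate starts the reaction, read immediately and at 10 min.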
GLS inh = glutaminase GLS (human) inhibition; O94925; GLS enzymatic activity, qHTS titration; Potency, µM (titrated, usually from 45.5 µM), actives largely listed as inhibitors; 0.21% of 410,000 active; AID 624170
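Coupled fluorescence readout: glutamate oxidase/HRP/Amplex Red detect glutamate formed by hKGA from L-glutamine (1 mM solution added). Buffer 45 mM KH2PO4 pH 8.2, 0.02% Tween-20; reads at t0 and 30 min RT.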
Pol kappa inh = DNA polymerase kappa (human) inhibition | Q9UBT6 | purified Pol kappa, fluorescent DNA synthesis assay, 10 min | Potency, µM (titrated, usually from 107 µM), hits mostly inhibitors | 0.53% of 400,000 active | AID 588579
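Pol kappa 10 nM + cpd, 15 min RT; start w/ substrate 50 nM final; fluorescence kinetic read, 0 and 10 min. Neg ctrl: buffer, no enzyme.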
POLH inh = DNA polymerase eta (human) inhibition | Q9Y253 | recombinant Pol eta, fluorescent DNA replication assay | Potency, µM (highest dose often 114 µM), usual class: inhibitors | 1.2% of 390,000 active
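Pol eta (10 nM) was preincubated with compounds for 15 min at room temperature, after which fluorescent replication substrate (50 nM final) was added to start the reaction. Fluorescence was read kinetically at 0 and 10 min.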
POLI inh = DNA polymerase iota (human) inhibition | Q9UNA4 | Pol iota fluorescent replication assay, 10 min | Potency, µM (top dose mostly 115 µM), usual class: inhibitors | 1% of 390,000 active | AID 588590
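Pol iota at 10 nM preincubated 15 min with compounds at room temperature; reaction started with fluorescent substrate, 50 nM final. Fluorescence read kinetically at 0 and 10 min; buffer-only wells as negative control.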
Numbers stand for hits; - = inactive; ? = inconclusive; . = not tested or not shown; ! = a repeat was not active; [ ] = dose if it differs, or a comment. The call rests on the fitted dose curve; in most records, active means well fitted inhibition curve with a large enough effect; inconclusive means small, poorly fitted or top-dose-only effect, or another doubt; inactive means no such curve, though single readings can be large or run the other way.

SMILES	GCN5L2 inh	Pol beta inh	GLS inh	Pol kappa inh	POLH inh	POLI inh
CN(C)/C=C1/Sc2ccccc2C1=O	-	-	-	-	-	-
COc1ccc(/C=C/c2cnc3ccccc3n2)cc1OC	.	.	.	-	.	-
COC(=O)CCCC1=CC2=CC(=O)C(C)(OC(=O)C3CCCC3)C(=O)C2=CO1 (stereo unspecified)	-	44.7µM	?	?	20µM	22.4µM
O=C1NN(c2ccccc2)C(=O)/C1=C/c1coc2ccccc2c1=O	-	-	-	?	?	?
Cc1ccc(C(=O)NCc2ccco2)cc1S(=O)(=O)N1CCCCC1	?	40µM	-	?	?	?
COc1ccc2nccc(/C=C/c3ccc(N(C)C)cc3)c2c1	.	.	.	-	.	-
COC(=O)N/N=C/c1ccc(OC(=O)/C=C/c2ccco2)cc1	?	11µM	-	?	?	35µM
C#CCOCCOCCOCCNc1nc(N2CCN(C(=O)[C@H](Cc3ccc(O)cc3)n3cc([C@@H](N)CC(C)C)nn3)CC2)nc(N2CCN(C(=O)[C@H](Cc3cc4ccccc4[nH]3)n3cc([C@@H](N)CC(C)C)nn3)CC2)n1	-	35µM	-	-	-	?
CC1(C)CC(=O)C(C(=O)/C=C/c2ccco2)C(=O)C1	-	11µM	?	-	-	-
O=C(/C=C/c1ccccc1)c1cc(Br)ccc(=O)c1O	-	?	-	40µM	?	3.2µM
COc1cc(C(c2c(C)[nH][nH]c2=O)c2c(C)[nH][nH]c2=O)ccc1OS(=O)(=O)c1ccc(C)cc1	-	-	-	-	-	3.55µM
c1cnc2cc3c(cc2n1)[C@@H]1CNC[C@@H]3C1	.	.	-	.	.	.
Nc1ccc(O)c([N+](=O)[O-])c1	-	.	40µM!	-	-	79µM
CCOC(=O)N1CCN(C(=O)C2CCN(C(=O)c3ccccc3C)CC2)CC1	.	.	?	?	31.6µM	?
Cc1cccc(C2=NN(c3ccccc3)[C@@H](C(=O)N3CCOC3=O)[C@@H]2c2ccc(F)cc2)c1	32µM	.	-	-	-	-
NCCNCCN	-	.	-	1.1µM	.	.
COc1cccc(/C=C/c2ccnc3ccccc23)c1OC	.	.	.	-	.	-
CCOC(=O)C(C(C)=O)c1c(Br)c(O)c(O)c2c(C(=O)c3ccc(C)cc3)coc12 (stereo unspecified)	-	-	-	50µM	-	25µM
O=C(O)CCc1cccc2ccccc12	.	.	.	-	.	-
CC(Sc1ncc(S(=O)(=O)c2ccc(C(C)C)cc2)c(N)n1)C(=O)Nc1ccccc1 (stereo unspecified)	-	-	-	-	-	-
CC(=O)NC1=NN(C(C)=O)C(C)(c2ccccc2)S1 (stereo unspecified)	-	7.1µM	-	-	-	-
O=C(Cc1ccc(S(=O)(=O)N2CCCC2)s1)N1CCN(c2ccccc2)CC1	-	32µM	-	-	-	-
CCc1ccc(NCc2cc3cc4c(cc3n(CC(=O)Nc3ccc(Cl)cc3)c2=O)OCO4)cc1	-	-	12.6µM	-	-	-
CC[C@H](C)[C@H](NC(=O)[C@H](CO)NC(=O)[C@H](CC(N)=O)NC(=O)[C@H](CC(C)C)NC(=O)[C@H](Cc1ccc(O)cc1)NC(=O)[C@H](CCCCN)NC(=O)[C@H](CCCCN)NC(=O)[C@@H](NC(=O)[C@H](C)NC(=O)[C@H](CCSC)NC(=O)[C@H](CCC(N)=O)NC(=O)[C@H](CCCCN)NC(=O)[C@H](CCCNC(=N)N)NC(=O)[C@H](CC(C)C)NC(=O)[C@H](CCCNC(=N)N)NC(=O)[C@@H](NC(=O)[C@H](Cc1ccc(O)cc1)NC(=O)[C@H](CC(N)=O)NC(=O)[C@H](CC(=O)O)NC(=O)[C@@H](NC(=O)[C@H](Cc1ccccc1)NC(=O)[C@@H](NC(=O)[C@H](C)NC(=O)[C@H](CC(=O)O)NC(=O)[C@H](CO)NC(=O)[C@@H](N)Cc1c[nH]cn1)C(C)C)[C@@H](C)O)[C@@H](C)O)C(C)C)C(=O)N[C@@H](CC(C)C)C(=O)N[C@@H](CC(N)=O)C(=O)O	.	.	-	.	.	.
CCOC(=O)Cc1ccc(NC(=O)Nc2cc3c(cc2N2CCCCC2)n(C)c(=O)n3C)cc1	-	-	-	-	-	-
SMILES	GCN5L2 inh	Pol beta inh	GLS inh	Pol kappa inh	POLH inh	POLI inh
CC(C)(C)c1ccc(C(=O)Nc2ccc(S(N)(=O)=O)cc2)cc1	?	-	-	-	-	-
O=C(NCc1ccc(F)cc1)C1CCN(c2ncnc3c2nc2n3CCCCC2)CC1	-	-	-	-	-	-
CC1(C)CC(=O)C(C(=O)/C=C/NCCc2ccccc2)C(=O)C1	-	-	-	-	-	-
COc1cc(/C=C/c2cccc[n+]2C)ccc1OCC(=O)Nc1cccc(Cl)c1	-	40µM	-	-	-	?
O=C(Nc1cc(C(=O)Nc2ccc(S(=O)(=O)O)cc2S(=O)(=O)O)cc(C(=O)Nc2ccc(S(=O)(=O)O)cc2S(=O)(=O)O)c1)Nc1cc(C(=O)Nc2ccc(S(=O)(=O)O)cc2S(=O)(=O)O)cc(C(=O)Nc2ccc(S(=O)(=O)O)cc2S(=O)(=O)O)c1	-	0.224µM	.	0.178µM!	0.1µM	1.26µM
COc1ccc(/C=C/C(=O)O)cc1S(=O)(=O)N1CCC(Cc2ccccc2)CC1	-	?	-	-	?	?
O=C(O)c1cc(N/N=C/c2ccc(N3CCOCC3)s2)ccc1Cl	-	31.6µM	-	28.2µM	11.2µM	12.6µM
CCN1C(=O)c2cccc3c(S(=O)(=O)NCc4ccco4)ccc1c23	-	-	-	-	-	32µM
Cc1cc2ccccc2c[n+]1C	.	.	.	-	.	-
CC1(C)OB(c2cnc(C#N)nc2)OC1(C)C	.	.	.	-	.	-
COc1ccc(N2CCN(S(=O)(=O)c3ccc(-n4cnnn4)c(C)c3)CC2)cc1	-	28µM	-	?	32µM	?
O=C(C[n+]1cccc(Br)c1)c1ccc2c(c1)CCCC2	.	.	.	-	.	-
CCOc1ccc(C(c2c(O)cc(C)n(Cc3ccco3)c2=O)N2CCCCC2)cc1 (stereo unspecified)	-	-	-	-	-	-
COc1ccc(/C=C2\Oc3cc(OCC(=O)N4CCC[C@H]4C(=O)O)ccc3C2=O)c(OC)c1	-	-	-	?	-	?
Cn1c(=O)c2c(SCC(=O)Nc3ccc(F)cc3F)nc(C3CCCC3)nc2n(C)c1=O	?	-	-	-	.	-
COc1ccc(/C=C2\SC(=O)N(CCCC(=O)Nc3ccc(C(=O)O)cc3)C2=O)cc1	.	.	-	.	-	.
CCOc1ccc(C(=O)Nc2ccc3nn(-c4ccc(OC)c(Cl)c4)nc3c2)cc1	-	-	-	-	-	-
CCCCCC1CCNCC1	.	.	.	-	.	-
COc1ccc(-c2ccc(/C=C3/C(=N)N4C=CSC4=NC3=O)o2)c([N+](=O)[O-])c1	-	35.5µM	-	-	20µM	?
CCOC(=O)Cn1cccc1-c1nc(-c2ccc(OC)cc2)c(-c2ccc(OC)cc2)s1	.	.	-	.	.	.
O=C(O)c1occc1CSc1ccccc1	-	-	-	-	-	-
COc1ccc(/C=N/NC(=O)c2nn(-c3ccccc3)c(=O)c3c(N)scc23)cc1	?	?	-	35µM	-	13µM
CCc1c(C)[nH]n(-c2ccc(Oc3ccccc3)c(S(=O)(=O)O)c2)c1=O	-	25µM	-	35µM	11µM	18µM

Assay outcomes as filed in PubChem.
